Screening data from PubChem.
D1 PAM = potentiators of human D1 dopamine receptor. 360,000 compounds, 0.036% hits. HEK293 TREx D1 cells, calcium flux, dopamine EC20 potentiation. P21728. potentiation, % at 10 µM; in the data active = potentiation above about 30%
DRD3 agonist = D3 dopamine receptor (human) agonism; P35462; max activation, %; 410,000 compounds, 0.58% hits; D3R DiscoveRx beta-arrestin cells, luminescence, 90 min; in the data active = max activation above about 30%
Target sequence (P35462 whole entry, looked up): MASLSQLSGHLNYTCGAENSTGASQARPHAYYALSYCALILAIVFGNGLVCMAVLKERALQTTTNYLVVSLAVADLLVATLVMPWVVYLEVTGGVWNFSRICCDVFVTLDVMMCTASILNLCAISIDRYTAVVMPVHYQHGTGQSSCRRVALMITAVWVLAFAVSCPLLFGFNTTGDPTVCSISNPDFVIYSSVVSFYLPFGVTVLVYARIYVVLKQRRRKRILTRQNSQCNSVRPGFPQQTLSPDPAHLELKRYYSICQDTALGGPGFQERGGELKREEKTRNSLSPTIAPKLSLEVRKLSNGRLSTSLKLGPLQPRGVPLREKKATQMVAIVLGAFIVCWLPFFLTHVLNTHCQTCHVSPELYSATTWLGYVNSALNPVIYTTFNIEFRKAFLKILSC
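Agonist mode: compounds and dopamine controls were applied to plated cells for 90 min at 37 degrees C after an overnight attachment at 1500 cells/well. Luminescent read-out followed 30 - 60 minutes at room temperature with DiscoveRx detection reagent.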
D1 agonist = agonists of human D1 dopamine receptor; P21728; HEK293 T-REx D1 cells, calcium flux, agonist mode; activation, % at 2 µM; 360,000 compounds, 1% hits; in the data active = activation above about 30%
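Agonism was scored from calcium flux recorded over 180 s (1 read/s) after pintool compound addition, following a 10-cycle baseline. Cells were inducible force-coupled HEK293 TREx D1, plated overnight at 30 C and loaded with no-wash calcium dye.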
D3 antag = blocks the human D3 dopamine receptor | D3R cells, DiscoveRx beta-arrestin luminescence, antagonist mode; stronger effect = lower value | P35462 | max response, negative = inhibition, % | 360,000 compounds, 2.5% hits; in the data active = max response below about -50%; inconclusive = no clear call, values can overlap the other calls
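Cells expressing the human receptor were seeded at 1500 cells/well, incubated overnight at 37 degrees C in 5% CO2, then exposed to library compounds with dopamine controls for 90 minutes at 37 degrees C before luminescent detection.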
D1 antagonist = human D1 dopamine receptor antagonism. P21728. HEK293 TREx D1 cells, calcium flux, dopamine EC80; stronger effect = lower value. activity change, negative = inhibition, % at 10 µM. 360,000 compounds, 3.2% hits. AID 504652; in the data active = activity change below about -30%
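Calcium flux readout: force-coupled, inducible Hek293 Trex D1 line, cells induced overnight at 30 C with tetracycline, dye-loaded 30–90 min at RT. Antagonism scored against EC80 dopamine challenge given 180 s after compound.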
Of the large screens only hits and unclear results are named; the others gave an inactive call. In the library only some 6% were active in any assay of this set; here they are far more common.

CCOC(=O)c1ccc(NC(=O)CSc2nc(-c3cccs3)cc(C(F)(F)F)c2C#N)cc1	D1 agonist 50.0 (no result: D3 antag)
O=C(OCc1nnc(-c2ccccc2)o1)c1cc(S(=O)(=O)N2CCOCC2)c(Cl)cc1Cl	D3 antag -55, D1 antagonist -34
CCCCCn1cc2c(c1-c1ccc(Cl)cc1)c(=O)n(C)c(=O)n2C	none (no result: D3 antag)
O=C(NCc1cccc(Cl)c1)c1cccn1-c1nnc(N2CCCC2)s1	none (no result: D3 antag)
CC(C)C(=O)Nc1ccc2c(c1)nc(CCN1CCN(c3ccccn3)CC1)n2C	DRD3 agonist 62
CCN1CCN(c2ccc(NC(=O)c3cc(S(=O)(=O)N4CCCC4)ccc3Cl)cc2)CC1	D1 antagonist -42
COc1cccc2c1Oc1ncccc1N(C(=O)CCC(=O)NC(C)C)C2	none (no result: D3 antag)
CCc1ccc(NC(=O)Cn2c(=O)n(-c3ccc(Cl)c(Cl)c3)c(=O)c3c(C)c(C)sc32)cc1	none (no result: D3 antag)
COc1ccc([C@]23Cc4cc(OC)c(OC)cc4C(O2)c2c(cc(C)oc2=O)O3)cc1	none (no result: DRD3 agonist, D3 antag)
O=c1[nH]cnc2sc3c(c12)CCN(Cc1ccccc1)C3	DRD3 agonist 74.2
CCOC(=O)c1c(C)[nH]c(C)c1S(=O)(=O)N(C)CC(=O)Nc1ccc(OC)cc1	none (no result: D3 antag)
NS(=O)(=O)c1ccc(NC(=O)CN2CCN(c3ccc(F)cc3)CC2)cc1	none (no result: D3 antag)
COc1ccc(CC2(CO)CCN(S(=O)(=O)c3sccc3C)CC2)cc1	D1 agonist 32
O=C(Nc1cccc([N+](=O)[O-])c1)c1cc2ccccc2cc1O	D1 antagonist -42
CCC(C(=O)N1CCN(c2cccc(Cl)c2)CC1)c1ccccc1 (configuration not stated)	D3 antag -59
Cn1c(=O)oc2cc(S(=O)(=O)N3CCCC(C(=O)NCCc4ccc(Cl)cc4)C3)ccc21 (configuration not stated)	none (no result: D3 antag)
COc1cc(OC)c(NC(=O)C(C)n2nc(-c3ccc(C)cc3)c3c(c2=O)CCCC3)cc1Cl (configuration not stated)	none (no result: D3 antag)
CCCSc1nnc(NC(=O)c2sc3nc(-c4cccs4)ccc3c2N)s1	D1 agonist 43.1
O=C1CCCCC1C(O)c1ccc(Cl)cc1 (configuration not stated)	D1 antagonist -74 (no result: DRD3 agonist, D3 antag)
CC(=O)Nc1ccc(Nc2ccc3cc(S(=O)(=O)N4CCCCC4)ccc3n2)cc1	none (no result: D3 antag)
COC(=O)C1=C(N)c2c(F)cccc2C1(C#N)c1ccccc1 (configuration not stated)	D1 antagonist -32
COCCOC(=O)c1c(C)oc2ccc(OCc3cc(C(=O)OC)oc3C)cc12	DRD3 agonist 48
Cc1ccc(CNC(=O)CN2C(=O)COc3ccccc32)cc1	none (no result: D3 antag)
COc1cccc(N2CCN(C(=O)C3CCN(S(=O)(=O)c4ccc5c(c4)oc(=O)n5C)CC3)CC2)c1	none
Cc1cc2c(OCC(O)CNC3CCCCC3)cccc2[nH]1 (configuration not stated)	D3 antag -59
CCCCC(=O)Nc1ccc(C(=O)NCCN2CCOCC2)cc1	D1 antagonist -57.7
O=C(NCC1CCCO1)C1CCCN(S(=O)(=O)c2ccc(Cl)cc2)C1 (configuration not stated)	DRD3 agonist 34
FC(F)(F)c1ccccc1/C=N/N1CCN(Cc2ccccc2)CC1	D3 antag -66
CC(Oc1ccc(F)cc1)C(=O)Nc1nc(-c2ccc(F)cc2)ns1 (configuration not stated)	none (no result: D3 antag)
Cc1ccccc1-c1noc(-c2nnn(-c3ccccc3C)c2N)n1	none (no result: D3 antag)
CN(C)CCCNC(=S)NCC(c1ccc(Cl)cc1Cl)c1c[nH]c2ccccc12 (configuration not stated)	D1 agonist 61, D1 antagonist -40
CCOC(=O)c1c(CN2CCN(C)CC2)oc2ccc(O)cc12	D3 antag -54
CCn1c(C(=O)N2CCCC(C(=O)N3CCN(c4cc(C)ccc4C)CC3)C2)cc2sccc21 (configuration not stated)	none (no result: D3 antag)
Cc1ccccc1-c1noc(-c2ccc(Cl)cc2)n1	none
CC(=O)c1ccc(N2CCN(S(=O)(=O)c3c(C)nc4sc(C)cn4c3=O)CC2)cc1	none (no result: D3 antag)
COc1ccc(Nc2nc3cc(Cl)c(Cl)cc3n3cnnc23)cc1Cl	none (no result: D3 antag)
O=C(O)c1ccc(Cn2nnc3sc4c(c3c2=O)CCCC4)cc1	D1 antagonist -30.3
Cc1ccc(C(=O)Nc2ccc(C)c(S(=O)(=O)N3CCOCC3)c2)c(C)c1	D1 antagonist -42
COc1ccccc1NS(=O)(=O)c1ccc(C(=O)NCC2(N(C)C)CCCCC2)cc1	none
OCCN1CCN(c2cc(-c3ccccc3)c3ccccc3n2)CC1	D3 antag -81
O=c1[nH]c2ccccc2c(O)c1SCCO	none
COc1ccc2c(c1)c1c(c(=O)n(-c3cccc(C)c3)c(=O)n1CC(=O)NCc1ccc(C)cc1)n2C	none (no result: D3 antag)
COCCN1Cc2cccc(C(=O)N3CCN(c4cc(C)ccc4C)CC3)c2C1=O	none (no result: D1 PAM)
O=C(Nc1ccccc1F)c1ccc(Cn2nc(N3CCN(c4ccccc4)CC3)ccc2=O)o1	none (no result: D3 antag)
Cc1cccc(N2CCN(C(=O)CNC(=O)C3CCCCC3)CC2)c1C	none
Oc1ccc2ccccc2c1C=Nc1ccc(N2CCOCC2)cc1	D1 agonist 52
CCN(c1ccccc1)S(=O)(=O)c1ccc2[nH]cc(C(=O)NCc3ccc(C)cc3)c(=O)c2c1	none (no result: D3 antag)
O=C1OC(c2ccccc2)/C(=C(/O)c2ccc(Cl)cc2)C1=O (configuration not stated)	D3 antag -62
Cc1cc(C(=O)Nc2ccc(C)c(S(=O)(=O)N3CCOCC3)c2)c(C)o1	D3 antag inconclusive
Cc1ccc(NC(=O)CNC(c2ccccc2)c2ccccc2)c(F)c1	none
CC(C)(C)C(=O)/C=c1\s/c(=C\c2ccc(-c3ccc([N+](=O)[O-])cc3)o2)c(=O)n1CC(=O)NC(N)=O	D1 agonist 894
Cc1nnc2n(Cc3ccccc3)c(=O)c3c4c(sc3n12)COC(C(C)C)C4 (configuration not stated)	none
Cc1ccc(C)c(N(C)S(=O)(=O)c2ccc3[nH]cc(C(=O)NC4CCCC4)c(=O)c3c2)c1	none (no result: D3 antag)
COc1ccc(-c2ccc(C)cc2)cc1[C@H]1[C@@H]2C=CCC[C@@]2(C)C(=O)N1Cc1ccccc1	D3 antag -56
COc1ccc(Nc2nc(Nc3ccc(OC)cc3)nc(-n3[nH]c(=O)c(C)c3C)n2)cc1	D3 antag -59
COc1ccc(Cc2c(-c3ccco3)nc3c(C)cc(Br)cn23)c(C)c1	none (no result: D1 PAM, D1 agonist, D1 antagonist)
O=C(c1ccccc1)c1ccccc1C(=O)N1CCCC1	D3 antag -50.2
C/C=C/c1ccc(OCCCCN2CCN(CC)CC2)c(OC)c1	D1 antagonist -33
O=C1NC[C@H](c2ccccc2)N(CCCCC2CCCCC2)C1=O	D3 antag -58.3 (no result: D1 PAM, D1 agonist, D1 antagonist)
Nc1ccc(N)c([N+](=O)[O-])c1	none (no result: D1 PAM, D1 agonist, D3 antag, D1 antagonist)
O=C(CSc1ncccn1)N/N=C/c1cccc(OC2CSC2)c1	D1 antagonist -36.5
